Measurements as given in PubChem BioAssay (Tox21).
Results filed as inconclusive are left out. A call without a number means that no potency is given here. Calls of active or inactive are those of the source. Unless noted, calls follow the shape of the dose curve; as a rule, active = well fitted curve in the direction sought with a large enough effect in the repeat runs; inconclusive = weak or mixed curves; inactive = no such curve, though single readings can be large; an effect the other way counts as inactive or inconclusive.

tested on: not listed separately; assay: qHTS assay to identify small molecule antagonists of the estrogen receptor alpha (ER-alpha) signaling pathway using the BG1 cell line (AID 743080; calls by dose curve;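 also: BG1 cells stimulated with 17beta-estradiol alongside compound; nearly all actives have a fitted effect of over 25% in size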); details: BG1Luc4E2 ERE-luciferase antagonist mode, luminescence; series mostly up to 70.3 µM
Summary of the method: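 BG1-Luc-4E2 cells (endogenous full-length ER-alpha, stable 4×ERE-luciferase) were starved 5 days in phenol-red-free medium with 10% charcoal-stripped FBS, plated 24 h, then given compound plus 17beta-estradiol for 21.5 h at 37 C; ONE-Glo luminescence read after 30 min.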

Row | SMILES | Potency
1 | CC(=O)C1CCCCC1=O (centres undefined) | inactive
2 | C=CC(C)(CCC=C(C)C)OC(=O)CC (centres undefined) | inactive
3 | CCCCN1C=CN(C)C1 | inactive
4 | Cc1ccc(-c2ncc(Cl)cc2-c2ccc(S(C)(=O)=O)cc2)cn1 | inactive
5 | C=COCC1CCC(COC=C)CC1 (centres undefined) | inactive
6 | O=S(=O)(O)c1cccc(S(=O)(=O)O)c1 | inactive
7 | O=C(CO)[C@@H](O)[C@H](O)[C@@H](O)CO | inactive
8 | CCCCCCCC1CCCC1=O (centres undefined) | inactive
9 | C=CCOCC(O)CO (centres undefined) | inactive
10 | O=C(O)Cc1csc(-c2ccc(Cl)cc2)n1 | inactive
11 | CCC(C)(CCCC(C)C)OC(C)=O (centres undefined) | inactive
12 | CC(=O)Oc1cccc(C)c1 | inactive
13 | [K+] | inactive
14 | CC(C)=CCC/C(C)=C/C#N | inactive
15 | CCOC(=O)COc1cc(-n2ncc(C(F)(F)F)c(C)c2=O)c(F)cc1Cl | inactive
16 | C=CC(=O)OCCCl | inactive
17 | C1CCC2(CCCCO2)OC1 | inactive
18 | O=C(O)CNC(=O)c1ccc(CO)o1 | inactive
19 | Cc1cccc(C)c1NC(=O)CC12CCCN1CCC2 | inactive

Row | SMILES | Potency
20 | CCCC[N+](C)(CCCC)CCCC | inactive
21 | CC(C)(N)C#N | inactive
22 | CCCCN(CCC(=O)OCC)C(C)=O | inactive
23 | CO[Si](C)(OC)c1ccccc1 | inactive
24 | CCCCCCCCCCCCCCCCCCO | inactive
25 | CCC1C(=O)OCC1Cc1cncn1C (centres undefined) | inactive
26 | O=S(=O)(O)c1cc(O)c(O)c(S(=O)(=O)O)c1 | inactive
27 | CCCCCC(=O)OCCc1ccccc1 | inactive
28 | O=C(O)c1cc(C(=O)O)cc(C(=O)O)c1 | inactive
29 | CCCCOCCOC(=O)COc1cc(Cl)c(Cl)cc1Cl | inactive
30 | OCCCCCO | inactive
31 | CN(C)CCN(C)CCN(C)C | inactive
32 | CC(=O)c1cnccn1 | inactive
33 | CCCCOC(=O)CCC(C)=O | inactive
34 | CC(C)c1ccc2ncccc2c1 | inactive
35 | CCOC(=O)COC(=O)c1ccccc1C(=O)OCC | inactive
36 | CCCCCCCCCCOc1cc2c(=O)c(C(=O)OCC)c[nH]c2cc1OCC | inactive
37 | CCN[C@H]1C[C@H](C)S(=O)(=O)c2sc(S(N)(=O)=O)cc21 | inactive
38 | CCNS(=O)(=O)c1ccc(C)cc1 | inactive

tested on: not listed separately; assay: qHTS assay to identify small molecule antagonists of the estrogen receptor alpha (ER-alpha) signaling pathway using the BG1 cell line - cell viability counter screen (AID 743081); details: BG1Luc4E2 viability, CellTiter-Fluor, 22 h; series mostly up to 70.3 µM;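 also: compound given together with 17beta-estradiol as the ER stimulus; nearly all actives have a fitted effect of over 45% in size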

Row | SMILES | outcome
39 | CC(=O)C1CCCCC1=O (centres undefined) | inactive
40 | C=CC(C)(CCC=C(C)C)OC(=O)CC (centres undefined) | inactive
41 | CCCCN1C=CN(C)C1 | inactive
42 | Cc1ccc(-c2ncc(Cl)cc2-c2ccc(S(C)(=O)=O)cc2)cn1 | inactive
43 | C=COCC1CCC(COC=C)CC1 (centres undefined) | inactive
44 | O=S(=O)(O)c1cccc(S(=O)(=O)O)c1 | inactive
45 | O=C(CO)[C@@H](O)[C@H](O)[C@@H](O)CO | inactive
46 | CCCCCCCC1CCCC1=O (centres undefined) | inactive
47 | C=CCOCC(O)CO (centres undefined) | inactive
48 | O=C(O)Cc1csc(-c2ccc(Cl)cc2)n1 | inactive
49 | CCC(C)(CCCC(C)C)OC(C)=O (centres undefined) | inactive
50 | CC(=O)Oc1cccc(C)c1 | inactive
51 | [K+] | inactive
52 | CC(C)=CCC/C(C)=C/C#N | inactive
53 | CCOC(=O)COc1cc(-n2ncc(C(F)(F)F)c(C)c2=O)c(F)cc1Cl | inactive
54 | C=CC(=O)OCCCl | inactive
55 | C1CCC2(CCCCO2)OC1 | inactive
56 | O=C(O)CNC(=O)c1ccc(CO)o1 | inactive
57 | Cc1cccc(C)c1NC(=O)CC12CCCN1CCC2 | inactive

Row | SMILES | outcome
58 | CCCC[N+](C)(CCCC)CCCC | inactive
59 | CC(C)(N)C#N | inactive
60 | CCCCN(CCC(=O)OCC)C(C)=O | inactive
61 | CO[Si](C)(OC)c1ccccc1 | inactive
62 | CCCCCCCCCCCCCCCCCCO | inactive
63 | CCC1C(=O)OCC1Cc1cncn1C (centres undefined) | inactive
64 | O=S(=O)(O)c1cc(O)c(O)c(S(=O)(=O)O)c1 | inactive
65 | CCCCCC(=O)OCCc1ccccc1 | inactive
66 | O=C(O)c1cc(C(=O)O)cc(C(=O)O)c1 | inactive
67 | CCCCOCCOC(=O)COc1cc(Cl)c(Cl)cc1Cl | inactive
68 | OCCCCCO | inactive
69 | CN(C)CCN(C)CCN(C)C | inactive
70 | CC(=O)c1cnccn1 | inactive
71 | CCCCOC(=O)CCC(C)=O | inactive
72 | CC(C)c1ccc2ncccc2c1 | inactive
73 | CCOC(=O)COC(=O)c1ccccc1C(=O)OCC | inactive
74 | CCCCCCCCCCOc1cc2c(=O)c(C(=O)OCC)c[nH]c2cc1OCC | inactive
75 | CCN[C@H]1C[C@H](C)S(=O)(=O)c2sc(S(N)(=O)=O)cc21 | inactive
76 | CCNS(=O)(=O)c1ccc(C)cc1 | inactive

molecular target: Aromatase (Homo sapiens) (UniProt P11511); assay: qHTS assay to identify aromatase inhibitors (AID 743083); details: MCF-7 aro ERE, testosterone-driven ERE luciferase, 24 h; series mostly up to 70.3 µM; also: nearly all actives have a fitted effect of over 55% in size
Sequence (P11511 whole entry, looked up): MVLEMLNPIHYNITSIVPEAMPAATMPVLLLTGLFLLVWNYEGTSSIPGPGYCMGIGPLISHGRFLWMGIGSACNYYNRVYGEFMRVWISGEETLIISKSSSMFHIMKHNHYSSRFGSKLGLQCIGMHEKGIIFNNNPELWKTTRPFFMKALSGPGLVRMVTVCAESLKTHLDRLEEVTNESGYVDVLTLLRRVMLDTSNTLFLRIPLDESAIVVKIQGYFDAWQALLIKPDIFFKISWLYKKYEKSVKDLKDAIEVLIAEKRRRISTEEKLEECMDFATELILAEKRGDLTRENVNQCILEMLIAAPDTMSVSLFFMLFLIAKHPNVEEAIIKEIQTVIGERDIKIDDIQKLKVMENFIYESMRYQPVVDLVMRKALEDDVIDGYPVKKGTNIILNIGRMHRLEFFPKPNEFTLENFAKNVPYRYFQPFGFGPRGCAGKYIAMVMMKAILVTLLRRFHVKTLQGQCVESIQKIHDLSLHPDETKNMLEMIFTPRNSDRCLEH

Row | SMILES | outcome
77 | CC(=O)C1CCCCC1=O (centres undefined) | inactive
78 | C=CC(C)(CCC=C(C)C)OC(=O)CC (centres undefined) | inactive
79 | CCCCN1C=CN(C)C1 | inactive
80 | Cc1ccc(-c2ncc(Cl)cc2-c2ccc(S(C)(=O)=O)cc2)cn1 | inactive
81 | C=COCC1CCC(COC=C)CC1 (centres undefined) | inactive
82 | O=S(=O)(O)c1cccc(S(=O)(=O)O)c1 | inactive
83 | O=C(CO)[C@@H](O)[C@H](O)[C@@H](O)CO | inactive
84 | CCCCCCCC1CCCC1=O (centres undefined) | inactive
85 | C=CCOCC(O)CO (centres undefined) | inactive
86 | O=C(O)Cc1csc(-c2ccc(Cl)cc2)n1 | inactive
87 | CCC(C)(CCCC(C)C)OC(C)=O (centres undefined) | inactive
88 | CC(=O)Oc1cccc(C)c1 | inactive
89 | [K+] | inactive
90 | CC(C)=CCC/C(C)=C/C#N | inactive
91 | CCOC(=O)COc1cc(-n2ncc(C(F)(F)F)c(C)c2=O)c(F)cc1Cl | inactive
92 | C=CC(=O)OCCCl | inactive
93 | C1CCC2(CCCCO2)OC1 | inactive
94 | O=C(O)CNC(=O)c1ccc(CO)o1 | inactive
95 | Cc1cccc(C)c1NC(=O)CC12CCCN1CCC2 | inactive

Row | SMILES | outcome
96 | CCCC[N+](C)(CCCC)CCCC | inactive
97 | CC(C)(N)C#N | inactive
98 | CCCCN(CCC(=O)OCC)C(C)=O | inactive
99 | CO[Si](C)(OC)c1ccccc1 | inactive
100 | CCCCCCCCCCCCCCCCCCO | inactive
101 | CCC1C(=O)OCC1Cc1cncn1C (centres undefined) | inactive
102 | O=S(=O)(O)c1cc(O)c(O)c(S(=O)(=O)O)c1 | inactive
103 | CCCCCC(=O)OCCc1ccccc1 | inactive
104 | O=C(O)c1cc(C(=O)O)cc(C(=O)O)c1 | inactive
105 | CCCCOCCOC(=O)COc1cc(Cl)c(Cl)cc1Cl | inactive
106 | OCCCCCO | inactive
107 | CN(C)CCN(C)CCN(C)C | inactive
108 | CC(=O)c1cnccn1 | inactive
109 | CCCCOC(=O)CCC(C)=O | inactive
110 | CC(C)c1ccc2ncccc2c1 | inactive
111 | CCOC(=O)COC(=O)c1ccccc1C(=O)OCC | inactive
112 | CCCCCCCCCCOc1cc2c(=O)c(C(=O)OCC)c[nH]c2cc1OCC | inactive
113 | CCN[C@H]1C[C@H](C)S(=O)(=O)c2sc(S(N)(=O)=O)cc21 | inactive
114 | CCNS(=O)(=O)c1ccc(C)cc1 | inactive
